Shown is part of a subset that was picked to be rich in the strongest signals.
How the values were obtained:
Assay in all cases: glycan array binding signal (z-score within array); higher = stronger binding
Conditions in all cases: glycan notation: IUPAC condensed, linker removed
[1] = target: Fuc(a1-2)Gal(b1-3)GlcNAc(b1-3)GalNAc
Summary of the method: (§1)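 The binding signal is a Z-score computed within each array and averaged over linkers. Arrays of the same protein sequence at different concentrations or buffers were also averaged together. Data originate from 3228 arrays in the Consortium for Functional Glycomics database, kept only where the protein sequence was available.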

[2] = target: Fuc(a1-2)Gal(b1-3)[Fuc(a1-4)]GlcNAc(b1-2)Man(a1-3)[Fuc(a1-2)Gal(b1-3)[Fuc(a1-4)]GlcNAc(b1-2)Man(a1-3)]Man(b1-4)GlcNAc(b1-4)GlcNAc
Summary of the method: as §1

[3] = target: Fuc(a1-2)Gal(b1-4)GlcNAc(b1-3)GalNAc
Summary of the method: as §1

[4] = target: Fuc(a1-2)Gal(b1-4)GlcNAc(b1-3)[Fuc(a1-2)Gal(b1-4)GlcNAc(b1-6)]GalNAc
Summary of the method: as §1

[5] = target: Fuc(a1-2)Gal(b1-4)GlcNAc(b1-3)[Fuc(a1-3)[Gal(b1-4)]GlcNAc(b1-6)]Gal(b1-4)Glc
Summary of the method: as §1

[6] = target: Fuc(a1-2)[Gal(a1-3)]Gal(b1-3)GlcNAc(b1-2)Man(a1-3)[Fuc(a1-2)[Gal(a1-3)]Gal(b1-3)GlcNAc(b1-2)Man(a1-6)]Man(b1-4)GlcNAc(b1-4)GlcNAc
Summary of the method: as §1

[7] = target: Fuc(a1-2)[Gal(a1-3)]Gal(b1-4)Glc
Summary of the method: as §1

[8] = target: Fuc(a1-2)[Gal(a1-3)]Gal(b1-4)GlcNAc(b1-3)[Fuc(a1-2)[Gal(a1-3)]Gal(b1-4)GlcNAc(b1-6)]GalNAc
Summary of the method: as §1

[9] = target: Fuc(a1-2)[Gal(a1-3)]Gal(b1-4)GlcNAc(b1-6)GalNAc
Summary of the method: as §1

[10] = target: Fuc(a1-2)[GalNAc(a1-3)]Gal(b1-4)GlcNAc(b1-2)Man
Summary of the method: as §1

[11] = target: Fuc(a1-3)[Gal3S(b1-4)]GlcNAc
Summary of the method: as §1

[12] = target: Fuc(a1-3)[GalNAc(b1-4)]GlcNAc
Summary of the method: as §1

Fuc(a1-4)GlcNAc = target: Fuc(a1-4)GlcNAc
Summary of the method: as §1

[13] = target: Gal(a1-3)[Gal(a1-4)]Gal(b1-4)GlcNAc
Summary of the method: as §1

[14] = target: Gal(b1-3)GlcNAc(b1-3)Gal(b1-4)GlcNAc(b1-2)[Gal(b1-3)GlcNAc(b1-3)Gal(b1-4)GlcNAc(b1-6)]Man(a1-6)[Gal(b1-3)GlcNAc(b1-3)Gal(b1-4)GlcNAc(b1-2)Man(a1-3)]Man(b1-4)GlcNAc(b1-4)[Fuc(a1-6)]GlcNAc
Summary of the method: as §1

[15] = target: Gal(b1-3)[Neu5Ac(a2-6)]GalNAc
Summary of the method: as §1

[16] = target: Gal(b1-3)[Neu5Ac(b2-6)]GalNAc
Summary of the method: as §1

[17] = target: Gal(b1-4)GlcNAc(a1-6)Gal(b1-4)GlcNAc
Summary of the method: as §1

[18] = target: Gal(b1-4)GlcNAc(b1-2)[Gal(b1-4)GlcNAc(b1-4)]Man(a1-3)[Gal(b1-4)GlcNAc(b1-2)[Gal(b1-4)GlcNAc(b1-6)]Man(a1-6)]Man(b1-4)GlcNAc(b1-4)GlcNAc
Summary of the method: as §1

[19] = target: Gal(b1-4)GlcNAc(b1-2)[Gal(b1-4)GlcNAc(b1-4)]Man(a1-3)[GlcNAc(b1-4)][Gal(b1-4)GlcNAc(b1-2)[Gal(b1-4)GlcNAc(b1-6)]Man(a1-6)]Man(b1-4)GlcNAc(b1-4)GlcNAc
Summary of the method: as §1

[20] = target: Gal(b1-4)GlcNAc(b1-3)Gal(b1-4)GlcNAc(b1-3)Gal(b1-4)GlcNAc(b1-3)Gal(b1-4)GlcNAc(b1-3)Gal(b1-4)GlcNAc(b1-2)Man(a1-3)[Gal(b1-4)GlcNAc(b1-3)Gal(b1-4)GlcNAc(b1-3)Gal(b1-4)GlcNAc(b1-3)Gal(b1-4)GlcNAc(b1-3)Gal(b1-4)GlcNAc(b1-2)Man(a1-6)]Man(b1-4)GlcNAc(b1-4)[Fuc(a1-6)]GlcNAc
Summary of the method: as §1

[21] = target: Gal(b1-4)GlcNAc(b1-3)Gal(b1-4)GlcNAc(b1-3)[Gal(b1-4)GlcNAc(b1-3)Gal(b1-4)GlcNAc(b1-6)]GalNAc
Summary of the method: as §1

Gal3S(b1-4)Glc6S = target: Gal3S(b1-4)Glc6S
Summary of the method: as §1

Gal6P(b1-4)GlcNAc = target: Gal6P(b1-4)GlcNAc
Summary of the method: as §1

[22] = target: Glc(a1-6)Glc(a1-6)Glc(a1-6)Glc
Summary of the method: as §1

[23] = target: GlcNAc(b1-3)Gal(b1-4)GlcNAc(b1-2)[GlcNAc(b1-3)Gal(b1-4)GlcNAc(b1-6)]Man(a1-6)[GlcNAc(b1-3)Gal(b1-4)GlcNAc(b1-2)Man(a1-3)]Man(b1-4)GlcNAc(b1-4)GlcNAc
Summary of the method: as §1

[24] = target: GlcNAc(b1-3)Gal(b1-4)GlcNAc(b1-3)Gal(b1-4)GlcNAc
Summary of the method: as §1

[25] = target: GlcNAc(b1-3)Gal(b1-4)GlcNAc(b1-3)GalNAc
Summary of the method: as §1

[26] = target: GlcNAc(b1-4)GlcNAc(b1-4)GlcNAc
Summary of the method: as §1

[27] = target: GlcNAc(b1-4)GlcNAc(b1-4)GlcNAc(b1-4)GlcNAc(b1-4)GlcNAc
Summary of the method: as §1

[28] = target: GlcNAc(b1-4)GlcNAc(b1-4)GlcNAc(b1-4)GlcNAc(b1-4)GlcNAc(b1-4)GlcNAc
Summary of the method: as §1

MurNAc(b1-4)GlcNAc = target: MurNAc(b1-4)GlcNAc
Summary of the method: as §1

[29] = target: Neu5Ac(a2-3)Gal(b1-3)GlcNAc
Summary of the method: as §1

Neu5Ac(a2-3)Gal(b1-4)Glc = target: Neu5Ac(a2-3)Gal(b1-4)Glc
Summary of the method: as §1

[30] = target: Neu5Ac(a2-3)Gal(b1-4)GlcNAc(b1-3)Gal
Summary of the method: as §1

[31] = target: Neu5Ac(a2-3)Gal(b1-4)GlcNAc(b1-3)Gal(b1-4)GlcNAc
Summary of the method: as §1

[32] = target: Neu5Ac(a2-3)Gal(b1-4)GlcNAc(b1-6)GalNAc
Summary of the method: as §1

[33] = target: Neu5Ac(a2-3)Gal(b1-4)[Fuc(a1-3)]GlcNAc
Summary of the method: as §1

[34] = target: Neu5Ac(a2-3)Gal(b1-4)[Fuc(a1-3)]GlcNAc(b1-3)Gal(b1-4)[Fuc(a1-3)]GlcNAc(b1-3)Gal(b1-4)[Fuc(a1-3)]GlcNAc
Summary of the method: as §1

[35] = target: Neu5Ac(a2-3)Gal(b1-4)[Fuc(a1-3)]GlcNAc(b1-3)GalNAc
Summary of the method: as §1

Neu5Ac(a2-3)GalNAc = target: Neu5Ac(a2-3)GalNAc
Summary of the method: as §1

[36] = target: Neu5Ac(a2-3)[Neu5Ac(a2-6)]GalNAc
Summary of the method: as §1

Neu5Ac(a2-6)Gal(b1-4)Glc = target: Neu5Ac(a2-6)Gal(b1-4)Glc
Summary of the method: as §1

[37] = target: Neu5Ac(a2-6)Gal(b1-4)GlcNAc(b1-2)Man(a1-3)[Neu5Ac(a2-6)Gal(b1-4)GlcNAc(b1-2)Man(a1-6)]Man(b1-4)GlcNAc(b1-4)GlcNAc
Summary of the method: as §1

[38] = target: Neu5Ac(a2-6)Gal(b1-4)GlcNAc(b1-2)Man(a1-6)[Man(a1-3)]Man(b1-4)GlcNAc(b1-4)GlcNAc
Summary of the method: as §1

[39] = target: Neu5Ac(a2-6)Gal(b1-4)GlcNAc(b1-3)Gal(b1-4)GlcNAc(b1-3)Gal(b1-4)GlcNAc(b1-2)Man(a1-3)[Neu5Ac(a2-6)Gal(b1-4)GlcNAc(b1-3)Gal(b1-4)GlcNAc(b1-3)Gal(b1-4)GlcNAc(b1-2)Man(a1-6)]GalNAc
Summary of the method: as §1

[40] = target: Neu5Ac(a2-6)Gal(b1-4)GlcNAc(b1-3)Gal(b1-4)[Fuc(a1-3)]GlcNAc(b1-3)Gal(b1-4)[Fuc(a1-3)]GlcNAc
Summary of the method: as §1

[41] = target: Neu5Ac(a2-6)GlcNAc(b1-4)GlcNAc(b1-4)GlcNAc
Summary of the method: as §1

[42] = target: Neu5Ac(a2-8)Neu5Ac(a2-3)Gal(b1-3)GalNAc(b1-4)[Neu5Ac(a2-8)Neu5Ac(a2-3)]Gal(b1-4)Glc
Summary of the method: as §1

[43] = target: Neu5Ac(a2-8)Neu5Ac(a2-8)Neu5Ac
Summary of the method: as §1

B1: MSMEG3662-2a (Mycobacterium smegmatis), A0QYH7_MYCS2 (protein)
chain: MGDTLTAGQKLERGGSLQSGNGAYTLTLQDDGNLVLYARDKAVWSTGTNGQDVVRAEVQTDGNFVLYTAEKPVWHTDTKGKKEVKLVLQDDRNLVLYAKDGPAWSSKTDTTEPPPPAPEPEKEAEVAPAAAEEAAPAPVAEPAPAEPAPAAPPPAPPAPRTYTVVSGDTLWAIAERFYGDGSKYQQIADASGIANPDLIHPGQVLTIP
Which results are given for B1?
glycan array binding signal (z-score) [1]: -0.084; glycan array binding signal (z-score) [2]: 0.02; glycan array binding signal (z-score) [3]: 0.35; glycan array binding signal (z-score) [4]: -0.023; glycan array binding signal (z-score) [5]: -0.103; glycan array binding signal (z-score) [6]: -0.102; glycan array binding signal (z-score) [7]: -0.24; glycan array binding signal (z-score) [8]: 0.285; glycan array binding signal (z-score) [9]: -0.124; glycan array binding signal (z-score) [10]: -0.046; glycan array binding signal (z-score) [11]: -0.028; glycan array binding signal (z-score) [12]: 0.413; glycan array binding signal (z-score) (Fuc(a1-4)GlcNAc): 11.1; glycan array binding signal (z-score) [13]: -0.039; glycan array binding signal (z-score) [14]: 0.25; glycan array binding signal (z-score) [15]: -0.105; glycan array binding signal (z-score) [16]: 0.064; glycan array binding signal (z-score) [17]: -0.067; glycan array binding signal (z-score) [18]: -0.118; glycan array binding signal (z-score) [19]: -0.186; glycan array binding signal (z-score) [20]: 0.159; glycan array binding signal (z-score) [21]: 0.038; glycan array binding signal (z-score) (Gal3S(b1-4)Glc6S): -0.107; glycan array binding signal (z-score) (Gal6P(b1-4)GlcNAc): -0.205; glycan array binding signal (z-score) [22]: -0.182; glycan array binding signal (z-score) [23]: -0.017; glycan array binding signal (z-score) [24]: -0.131; glycan array binding signal (z-score) [25]: -0.121; glycan array binding signal (z-score) [26]: 3.59; glycan array binding signal (z-score) [27]: 8.12; glycan array binding signal (z-score) [28]: 13.9; glycan array binding signal (z-score) (MurNAc(b1-4)GlcNAc): 1.49; glycan array binding signal (z-score) [29]: -0.039; glycan array binding signal (z-score) (Neu5Ac(a2-3)Gal(b1-4)Glc): 0.572; glycan array binding signal (z-score) [30]: -0.15; glycan array binding signal (z-score) [31]: 0.065; glycan array binding signal (z-score) [32]: -0.234; glycan array binding signal (z-score) [33]: -0.124; glycan array binding signal (z-score) [34]: -0.044; glycan array binding signal (z-score) [35]: 0.43; glycan array binding signal (z-score) (Neu5Ac(a2-3)GalNAc): -0.06; glycan array binding signal (z-score) [36]: -0.161; glycan array binding signal (z-score) (Neu5Ac(a2-6)Gal(b1-4)Glc): -0.068; glycan array binding signal (z-score) [37]: -0.046; glycan array binding signal (z-score) [38]: -0.14; glycan array binding signal (z-score) [39]: 0.293; glycan array binding signal (z-score) [40]: -0.129; glycan array binding signal (z-score) [41]: 1.58; glycan array binding signal (z-score) [42]: 0.097; glycan array binding signal (z-score) [43]: -0.147

From the supplement of paper PMC8728848
